The values below come from PubChem BioAssay (NCATS).

Assay [1] deals with Lysosomal acid glucosylceramidase (Homo sapiens) (UniProt P04062). The assay can be described thus: Glucocerebrosidase-p2 (AID 348; in the data active means potency below about 10 µM; further: potency means the concentration at half of the fitted maximal effect). Particulars: purified GBA, blue fluorogenic substrate, 40 min. An outline of the steps: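 Compounds titrated from 0.6 nM upwards against 0.2 nM enzyme in pH 5.9 citric acid/KH2PO4, taurocholate, tween-20; blue fluorogenic substrate 80 uM, 40 min room temperature, stopped and read Ex 365/Em 440 for AC50.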
Sequence of Lysosomal acid glucosylceramidase (Homo sapiens) (P04062 whole entry, looked up): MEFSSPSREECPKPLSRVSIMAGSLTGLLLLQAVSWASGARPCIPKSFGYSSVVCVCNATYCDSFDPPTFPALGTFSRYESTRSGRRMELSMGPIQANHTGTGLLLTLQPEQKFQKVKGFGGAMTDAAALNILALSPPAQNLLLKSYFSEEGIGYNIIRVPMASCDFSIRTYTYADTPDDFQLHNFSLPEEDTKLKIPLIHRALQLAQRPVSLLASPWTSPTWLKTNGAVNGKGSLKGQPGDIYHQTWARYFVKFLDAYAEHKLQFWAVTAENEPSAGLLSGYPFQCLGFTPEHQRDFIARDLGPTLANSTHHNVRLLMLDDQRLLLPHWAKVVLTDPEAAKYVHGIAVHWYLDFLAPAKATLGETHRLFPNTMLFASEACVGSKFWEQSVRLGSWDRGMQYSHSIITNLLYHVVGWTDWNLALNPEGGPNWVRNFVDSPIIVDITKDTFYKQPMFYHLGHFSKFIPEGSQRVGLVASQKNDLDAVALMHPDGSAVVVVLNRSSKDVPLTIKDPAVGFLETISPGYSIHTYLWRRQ

Assay [2] in a line: AP1 Signaling Pathway (AID 357; active means well fitted curve in either direction with a large enough effect, not every such curve was filed as active;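 further: ME-180 reporter cells stimulated with EGF at its EC50 level; on the % scale 0 is the no-effect control and ±100 the full control effect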). Particulars: ME-180 AP-1-bla reporter, EGF-induced, beta-lactamase ratio, 5 h; at 7.69 µM (top of the series) unless noted. An outline of the steps:
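Modulation of EGF-driven AP-1 transcription was assessed with a beta-lactamase reporter in ME-180 cells. Compound and EC50 EGF were co-incubated 5 hours at 37 °C before 2.5-hour CCF4 loading at room temperature and dual-emission reading.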

Assay [3] deals with Cytochrome P450 1A2 (Homo sapiens) (UniProt P05177). Briefly: p450-cyp1a2 (AID 410; calls by dose curve; further: potency means the concentration at half of the fitted maximal effect). An outline of the steps:
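Inhibition was calculated relative to 57 uM furafylline (full inhibition). The reaction used human CYP1A2 at 20nM with Luciferin-ME at its Km, 100uM, driven by an NADPH-regenerating system for 60 min at room temperature.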

The nature of assay [4]: NFAT Signaling Pathway (AID 444; active means well fitted curve in either direction with a large enough effect, not every such curve was filed as active;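 further: carbachol stimulus at about its EC50 of 1 µM final; on the % scale 0 is the no-effect control and ±100 the full control effect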). As to conditions: Jurkat NFAT-bla M1, carbachol, beta-lactamase ratio, 5 h; at 7.69 µM (top of the series) unless noted. An outline of the steps:
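Read-out: CCF4 FRET ratio (460 nm/530 nm) after 1 h RT dye loading, used for %activity and AC50 from titration series. Cells: Jurkat NFAT-β-lactamase/M1 line, treated with compound plus 1 uM carbachol for 5 h, 37 °C.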

In assay [5] the target is Glucocorticoid receptor (Homo sapiens) (UniProt P04150). The assay can be described thus: GR-GFP Redistribution (AID 450;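 active means compounds whose dose series gives a full or clear partial fitted curve of increased nuclear translocation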; further: potency means the concentration at half of the fitted maximal effect). Particulars: U2OS GR-GFP nuclear translocation, laser cytometry, 2 h.
Sequence of Glucocorticoid receptor (Homo sapiens) (P04150 whole entry, looked up, the tested form may be a part): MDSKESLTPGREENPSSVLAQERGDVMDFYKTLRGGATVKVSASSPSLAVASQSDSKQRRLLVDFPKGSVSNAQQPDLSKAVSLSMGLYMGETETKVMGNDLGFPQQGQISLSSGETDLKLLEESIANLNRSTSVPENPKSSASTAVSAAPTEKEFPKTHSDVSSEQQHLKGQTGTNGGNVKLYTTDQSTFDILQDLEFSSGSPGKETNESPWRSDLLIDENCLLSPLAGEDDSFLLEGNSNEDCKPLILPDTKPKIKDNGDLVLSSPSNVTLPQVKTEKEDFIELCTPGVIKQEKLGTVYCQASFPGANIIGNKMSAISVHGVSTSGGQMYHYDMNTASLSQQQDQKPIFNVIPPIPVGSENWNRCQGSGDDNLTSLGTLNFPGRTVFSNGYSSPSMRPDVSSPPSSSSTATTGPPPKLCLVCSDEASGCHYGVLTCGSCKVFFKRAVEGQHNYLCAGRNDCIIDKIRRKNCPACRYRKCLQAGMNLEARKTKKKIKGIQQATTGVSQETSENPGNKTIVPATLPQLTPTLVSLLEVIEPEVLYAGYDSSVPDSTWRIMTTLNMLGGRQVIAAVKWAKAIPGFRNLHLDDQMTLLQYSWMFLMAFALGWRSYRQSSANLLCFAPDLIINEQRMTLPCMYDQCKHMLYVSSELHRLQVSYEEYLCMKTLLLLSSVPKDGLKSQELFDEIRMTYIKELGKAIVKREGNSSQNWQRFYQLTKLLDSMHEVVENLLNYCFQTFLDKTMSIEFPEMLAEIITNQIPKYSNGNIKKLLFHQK
The target is the same in assay [6]. Briefly: GR-EFC Redistribution (AID 451; calls by dose curve; further: potency means the concentration at half of the fitted maximal effect). Particulars: CHO-K1 GR-EFC translocation, beta-gal luminescence, 2 h. An outline of the steps: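 Translocation of GR-ED fusion to nuclear EA restores b-gal, read by luminescence after 1 h room-temperature detection. Engineered CHO-K1 biosensor cells, 1,000/well, exposed 2 h at 37 C to titrations up to 46 uM final.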
For assay [7], the target named is Mitogen-activated protein kinase 10 (Mus musculus) (UniProt Q61831). Briefly: JNK3 AlphaScreen Assay (AID 530; active means well fitted curve in either direction with a large enough effect, not every such curve was filed as active;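 further: kinase came from lysate of stimulated human HepG2 cells; signal reports phosphorylation of biotinylated GST-cJun 1-79 at Ser73 with 10 µM ATP; on the % scale 0 is the no-effect control and ±100 the full control effect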). An outline of the steps:
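Room-temperature AlphaScreen kinase assay; pre-activated HepG2 lysate as JNK3 source, biotin-GST-cJun(1-79) substrate, 10 uM ATP, compound 15 min preincubation.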

Assay [8] addresses 3',5'-cyclic-AMP phosphodiesterase 4B (Homo sapiens) (UniProt Q07343). The assay can be described thus: qHTS Assay for Inhibitors of PDE-IV (AID 607; active means well fitted activation curve with a large enough effect in the main read-out, with a control signal flat, not every such curve was filed as active; further: % of control where 0% means no effect). An outline of the steps:
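HEK293 ACTOne cells with CNG channel (1000/well), endogenous PDE4; membrane potential dye, compounds up to 22.9 uM final. Fluorescence Ex 535/Em 590; RO 20-1724 (100 uM final) as reference.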

The target of assay [9] is Cytochrome P450 3A4 (Homo sapiens) (UniProt P08684). Briefly: qHTS Assay for Activators of Cytochrome P450 3A4 (AID 885). Further: nearly all actives have a fitted effect of over 65% in size. An outline of the steps:
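Human CYP3A4 (20 nM) with Luciferin-PPXE at 25 uM (its KM) in 200 mM KPO4; 10 min compound preincubation, then NADPH regeneration and 60 min reaction at RT. Luciferin read by luminescence; normalized to 57 uM ketoconazole full inhibition.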

A short description of assay [10]: qHTS Assay for Lipid Storage Modulators (AID 1519; calls by dose curve). As to conditions: Drosophila S3 cells, BODIPY lipid droplet/cell ratio, laser cytometry, cells loaded with oleic acid; for activity change, negative = inhibition: at 57.5 µM (top of the series). An outline of the steps: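 Cells seeded at 5,000 per well were treated with compounds over a concentration series and loaded with oleic acid (400 uM, as added). Lipid droplet fluorescence (488 nm excitation, 500-530 nm channel) was read by laser-scanning cytometry and normalized to 20 uM Triacsin C.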

For assay [11], the target named is Dual specificity protein kinase CLK4 (Homo sapiens) (UniProt Q9HAZ1). The assay can be described thus: qHTS Assay for Inhibitors of CDC-like Kinase 4 (Kinase-Glo Assay) (AID 1770). Further: nearly all actives have a fitted effect of over 65% in size. Further: potency means the concentration at half of the fitted maximal effect. An outline of the steps:
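Luminescent ATP-depletion read-out (Kinase-Glo) after 4.5 h room-temperature reaction of Clk4 (25 nM final) with RS peptide (100 uM) and ATP (1 uM), pH 7.5 Tris buffer with MgCl2 and DTT.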

For assay [12] the target is unchanged. The assay can be described thus: qHTS Assay for Inhibitors of CDC-like Kinase 4 (ADP-Glo Assay) (AID 1771). Further: nearly all actives have a fitted effect of over 70% in size. Further: potency means the concentration at half of the fitted maximal effect. An outline of the steps: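 Kinase reaction: Clk4 at 25 nM, RS repeat peptide substrate at 100 uM, ATP at 1 uM, 1 hr, room temperature. Product ADP detected as luciferase signal via ADP-Glo.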
For assay [13], the target named is Ubiquitin carboxyl-terminal hydrolase 1 (Homo sapiens) (UniProt O94782). Briefly: Inhibitors of USP1/UAF1: Pilot qHTS (AID 504865).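 Further: rhodamine fluorescence freed from ubiquitin-rhodamine substrate followed over time; top concentration of the series differs between compounds; on the % scale 0 is the no-effect control and ±100 the full control effect; nearly all actives have a fitted effect of over 35% in size.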 An outline of the steps: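 Deubiquitinase activity followed as kinetic rhodamine fluorescence release from 150 nM Ub-Rho. 1 nM USP1/UAF1 with compound, after 15 min room-temperature preincubation, in HEPES pH 7.8 buffer containing TCEP, EDTA, BSA and Tween-20.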
Sequence of Ubiquitin carboxyl-terminal hydrolase 1 (Homo sapiens) (O94782 whole entry, looked up): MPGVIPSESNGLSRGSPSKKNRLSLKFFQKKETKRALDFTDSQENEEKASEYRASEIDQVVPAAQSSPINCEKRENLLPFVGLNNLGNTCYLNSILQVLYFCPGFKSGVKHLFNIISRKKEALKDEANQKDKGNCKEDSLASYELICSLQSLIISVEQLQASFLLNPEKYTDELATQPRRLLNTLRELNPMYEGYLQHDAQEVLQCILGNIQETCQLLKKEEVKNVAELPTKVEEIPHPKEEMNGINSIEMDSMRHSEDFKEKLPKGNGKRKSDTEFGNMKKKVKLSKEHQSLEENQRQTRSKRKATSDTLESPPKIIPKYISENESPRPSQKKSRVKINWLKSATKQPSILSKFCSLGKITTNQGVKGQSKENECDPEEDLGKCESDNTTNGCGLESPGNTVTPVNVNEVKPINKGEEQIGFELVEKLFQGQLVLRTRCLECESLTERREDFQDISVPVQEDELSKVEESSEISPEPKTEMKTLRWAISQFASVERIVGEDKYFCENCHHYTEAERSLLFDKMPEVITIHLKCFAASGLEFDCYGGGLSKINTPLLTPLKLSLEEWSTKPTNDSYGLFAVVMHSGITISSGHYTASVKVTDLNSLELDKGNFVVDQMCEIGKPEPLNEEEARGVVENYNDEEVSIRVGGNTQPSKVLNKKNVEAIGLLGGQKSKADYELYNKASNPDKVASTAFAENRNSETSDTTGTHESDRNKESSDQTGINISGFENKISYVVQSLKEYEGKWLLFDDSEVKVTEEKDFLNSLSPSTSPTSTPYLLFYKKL

A short description of assay [14]: Primary qHTS for small molecule stabilizers of the endoplasmic reticulum resident proteome: Secreted ER Calcium Modulated Protein (SERCaMP) assay (AID 1508630). Further: on the % scale 0 is the no-effect control and ±100 the full control effect. An outline of the steps:
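GLuc-SERCaMP-expressing SH-SY5Y cells, pretreated 16 h with compound, are challenged with thapsigargin to empty ER calcium stores; after 4 h, coelenterazine is added directly to the medium and luminescence is imaged.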

Assay [15] addresses Cytochrome P450 3A4 (Homo sapiens) (UniProt P08684). The assay can be described thus: qHTS Assay for Inhibitors and Substrates of Cytochrome P450 3A4 (AID 884). Further: potency means the concentration at half of the fitted maximal effect; nearly all actives have a fitted effect of over 50% in size. An outline of the steps: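 20 nM human CYP3A4 with 25 uM Luciferin-PPXE (at KM) in 200 mM KPO4, preincubated 10 min with compound; NADPH regeneration started a 60 min RT reaction. Luciferin detected by luminescence, normalized to 57 uM ketoconazole as full inhibition.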

Assay [16] addresses Cytochrome P450 2C19 (Homo sapiens) (UniProt P33261). Briefly: qHTS Assay for Inhibitors and Substrates of Cytochrome P450 2C19 (AID 899). Further: potency means the concentration at half of the fitted maximal effect; nearly all actives have a fitted effect of over 60% in size. An outline of the steps:
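Luminescence readout of luciferin formed from 10uM Luciferin-H EGE (KM level) by 5 nM CYP2C19 in 50mM KPO4. 60 min NADPH-driven reaction at 37C after 10 min compound preincubation; data scaled to 57uM ketoconazole inhibition.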

Assay [17] is described as follows: Stat Signaling Pathway (AID 446; active means well fitted curve in either direction with a large enough effect, not every such curve was filed as active). Particulars: ME-180 SIE beta-lactamase reporter, IL-6 stimulated, 5 h; at 7.69 µM (top of the series) unless noted. An outline of the steps: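 ME-180 cells carrying a SIE-driven beta-lactamase reporter are stimulated with 40 pM IL-6 for 5 h at 37C in the presence of compound. The 460/530 nm FRET substrate ratio is read after 2.5 h at RT. Data are normalised to 300 pM IL-6 and to 125 nM JAK inhibitor controls.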

[18] abbreviates: measured here: cell count channel max response.
Setting [19] is: measured here: lipid channel max response.

Results filed as inconclusive are left out. Activity calls are given as the source filed them. Unless noted, the call rests on the fitted dose curve; in most records, active means well fitted curve in the direction sought with a large enough effect; inconclusive means small, poorly fitted or top-dose-only effect, or another doubt; inactive means no such curve, though single readings can be large; an effect the other way counts as inactive or inconclusive.

Sequence of Dual specificity protein kinase CLK4 (Homo sapiens) (Q9HAZ1 whole entry, looked up): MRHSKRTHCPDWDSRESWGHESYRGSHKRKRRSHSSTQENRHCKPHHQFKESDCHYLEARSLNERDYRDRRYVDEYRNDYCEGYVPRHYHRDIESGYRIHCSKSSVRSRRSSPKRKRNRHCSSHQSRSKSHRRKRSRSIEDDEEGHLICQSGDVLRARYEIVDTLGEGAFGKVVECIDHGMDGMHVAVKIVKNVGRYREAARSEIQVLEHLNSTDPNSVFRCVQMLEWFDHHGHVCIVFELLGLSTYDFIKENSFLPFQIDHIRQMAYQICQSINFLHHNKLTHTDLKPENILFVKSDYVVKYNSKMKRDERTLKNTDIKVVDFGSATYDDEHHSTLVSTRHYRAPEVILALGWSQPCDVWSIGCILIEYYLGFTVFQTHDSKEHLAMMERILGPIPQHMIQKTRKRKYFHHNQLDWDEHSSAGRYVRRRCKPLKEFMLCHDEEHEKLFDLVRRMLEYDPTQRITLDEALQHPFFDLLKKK
Sequence of Cytochrome P450 3A4 (Homo sapiens) (P08684 whole entry, looked up): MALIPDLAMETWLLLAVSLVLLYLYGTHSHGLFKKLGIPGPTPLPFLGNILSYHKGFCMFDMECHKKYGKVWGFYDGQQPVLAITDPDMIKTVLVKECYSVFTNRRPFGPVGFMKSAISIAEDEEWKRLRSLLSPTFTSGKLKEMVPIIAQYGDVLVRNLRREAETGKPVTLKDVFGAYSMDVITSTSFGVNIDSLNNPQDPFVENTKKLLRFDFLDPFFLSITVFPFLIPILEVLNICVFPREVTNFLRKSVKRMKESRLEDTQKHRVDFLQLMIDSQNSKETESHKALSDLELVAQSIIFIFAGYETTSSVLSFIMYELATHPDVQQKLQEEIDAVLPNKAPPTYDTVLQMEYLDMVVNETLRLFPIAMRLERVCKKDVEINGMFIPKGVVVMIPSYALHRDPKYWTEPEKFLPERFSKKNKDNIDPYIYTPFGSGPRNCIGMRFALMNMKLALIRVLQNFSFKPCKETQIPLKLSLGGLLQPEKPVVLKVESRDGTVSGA
Sequence of Cytochrome P450 1A2 (Homo sapiens) (P05177 whole entry, looked up): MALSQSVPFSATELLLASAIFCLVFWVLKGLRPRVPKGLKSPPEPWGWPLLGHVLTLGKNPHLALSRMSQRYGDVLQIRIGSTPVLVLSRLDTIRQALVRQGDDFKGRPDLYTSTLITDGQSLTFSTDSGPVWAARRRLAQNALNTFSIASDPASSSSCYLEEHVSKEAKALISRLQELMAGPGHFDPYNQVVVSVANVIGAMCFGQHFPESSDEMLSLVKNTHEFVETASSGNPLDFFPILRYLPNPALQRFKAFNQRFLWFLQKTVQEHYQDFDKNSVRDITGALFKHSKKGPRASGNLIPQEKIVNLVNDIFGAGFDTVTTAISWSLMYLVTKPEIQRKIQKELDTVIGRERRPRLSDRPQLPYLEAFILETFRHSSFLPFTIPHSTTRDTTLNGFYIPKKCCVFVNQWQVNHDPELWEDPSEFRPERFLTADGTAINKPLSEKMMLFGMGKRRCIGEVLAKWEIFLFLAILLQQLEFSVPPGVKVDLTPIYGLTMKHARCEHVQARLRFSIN
Sequence of 3',5'-cyclic-AMP phosphodiesterase 4B (Homo sapiens) (Q07343 whole entry, looked up): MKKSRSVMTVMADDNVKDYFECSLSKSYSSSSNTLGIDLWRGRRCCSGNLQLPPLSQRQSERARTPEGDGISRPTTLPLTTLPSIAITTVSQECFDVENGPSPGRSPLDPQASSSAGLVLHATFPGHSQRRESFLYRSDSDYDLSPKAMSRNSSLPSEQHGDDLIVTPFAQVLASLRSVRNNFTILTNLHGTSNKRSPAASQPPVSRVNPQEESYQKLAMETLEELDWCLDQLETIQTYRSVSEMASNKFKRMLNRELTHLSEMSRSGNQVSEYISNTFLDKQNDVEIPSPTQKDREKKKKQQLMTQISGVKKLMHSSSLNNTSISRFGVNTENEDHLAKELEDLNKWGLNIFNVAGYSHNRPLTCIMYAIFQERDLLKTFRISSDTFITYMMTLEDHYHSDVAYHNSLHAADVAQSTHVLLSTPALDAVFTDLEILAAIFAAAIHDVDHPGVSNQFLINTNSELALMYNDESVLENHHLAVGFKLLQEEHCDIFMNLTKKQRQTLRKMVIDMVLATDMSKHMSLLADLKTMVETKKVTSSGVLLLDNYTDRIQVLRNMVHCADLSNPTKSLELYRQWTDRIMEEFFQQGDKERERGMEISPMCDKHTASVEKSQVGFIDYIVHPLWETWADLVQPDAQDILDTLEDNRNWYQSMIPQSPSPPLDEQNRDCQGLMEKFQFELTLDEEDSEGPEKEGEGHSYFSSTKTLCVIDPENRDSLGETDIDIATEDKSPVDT
Sequence of Cytochrome P450 2C19 (Homo sapiens) (P33261 whole entry, looked up): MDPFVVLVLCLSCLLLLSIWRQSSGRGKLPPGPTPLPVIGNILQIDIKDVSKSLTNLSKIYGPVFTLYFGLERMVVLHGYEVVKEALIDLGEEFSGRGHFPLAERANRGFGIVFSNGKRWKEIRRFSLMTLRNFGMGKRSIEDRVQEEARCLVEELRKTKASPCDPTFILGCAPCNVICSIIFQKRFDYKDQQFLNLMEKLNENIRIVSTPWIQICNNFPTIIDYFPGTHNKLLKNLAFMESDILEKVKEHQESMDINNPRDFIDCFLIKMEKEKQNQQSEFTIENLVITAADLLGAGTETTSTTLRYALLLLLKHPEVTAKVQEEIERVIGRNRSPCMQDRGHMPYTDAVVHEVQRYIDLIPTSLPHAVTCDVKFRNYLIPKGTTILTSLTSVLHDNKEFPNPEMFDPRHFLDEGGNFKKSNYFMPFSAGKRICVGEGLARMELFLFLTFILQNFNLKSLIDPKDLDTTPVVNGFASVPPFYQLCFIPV

`Cn1cc(-c2nc3cnc(Oc4ccccc4)nc3n(C3CC3)c2=O)c2ccccc21`: the Potency was > 11.4 µM (inactive) in assay [1], 5.01 µM (active) in assay [3], > 9.22 µM (inactive) in assay [5] and > 46 µM (inactive) in assay [6]. The results for the activity change, negative = inhibition in [2], in assay [4] and in assay [10] were 13.1% (inactive), 9.34% (inactive) and 1.27% (inactive), respectively. For the same molecule, the result in assay [7] was inactive. In addition, the Potency entry in assay [8], in [9], in assay [11], in [12], in assay [13] and in assay [14] was “inactive” each time. The max response in [10] (setting [18]) was 1.6%; in assay [10] (setting [19]), 0.0554%.
Regarding `Cc1ccccc1-c1cncnc1NCc1ccccc1`, the Potency was > 11.4 µM (inactive) in [1]; 12.6 µM (active) in assay [3]; > 46 µM (inactive) in [5]; > 46 µM (inactive) in assay [6]; 0.316 µM (active) in assay [15]; 2 µM (active) in assay [16]. Further, the activity change, negative = inhibition in [2] was -6.25% (inactive); in [10] it was 5.04% (inactive). In addition, the outcome in assay [7] was inactive. Also, the Potency entry in assay [9], in assay [11], in assay [12], in [13] and in [14] was “inactive” in each case. In addition, the max response worked out at 7.66% in assay [10] (setting [18]) and 10.6% in [10] (setting [19]).
For the molecule `CN(C)c1ccc(-c2ccc3ncnc(N(C)C)c3c2)cc1`, the Potency in assay [1] is > 11.4 µM (inactive); in assay [3], 0.158 µM (active); in assay [5], > 46 µM (inactive); in assay [6], > 46 µM (inactive); in [15], 6.31 µM (active); in [11] it was 3.55 µM (active). Besides, the Potency in assay [12] is 8.91 µM (active). Also, the results for the activity change, negative = inhibition in assay [2], in assay [4] and in [10] were -10.3% (inactive), -14.1% (inactive) and 1.7% (inactive), respectively. In [17], the activity, negative = inhibition is -0.741% (inactive). The molecule was called inactive in assay [7]. Also, the Potency entry in assay [8], in assay [9], in assay [13] and in assay [14] was “inactive” each time. The max response in assay [10] (setting [18]) was found to be 9.5%; in assay [10] (setting [19]) it was 8.94%.
On to `Cc1nc2cnc(N3CCOCC3)nc2n(C[C@H]2CCCO2)c1=O`, for which the Potency was > 11.4 µM (inactive) in assay [1], > 9.22 µM (inactive) in assay [5] and > 46 µM (inactive) in assay [6]. Moreover, the activity change, negative = inhibition in assay [2] was -13.4% (inactive); in [4], -4.93% (inactive); in [10], 3.62% (inactive). In addition, in assay [17], the activity, negative = inhibition was -8.29% (inactive). Also, in assay [7], the outcome was inactive. Moreover, the max response was determined as 10.2% in assay [10] (setting [18]) and 13.9% in assay [10] (setting [19]). The Potency entry in assay [11], in assay [12], in assay [13] and in assay [14] was “inactive” throughout.
Consider `COc1cccc(Nc2ncc3ncc(=O)n(CCc4ccccc4)c3n2)c1`, for which the Potency is > 11.4 µM (inactive) in assay [1]; > 9.22 µM (inactive) in [5]; > 46 µM (inactive) in assay [6]; 0.1 µM (active) in assay [11]; 0.282 µM (active) in assay [12]. Besides, the activity change, negative = inhibition in assay [4] was 4.6% (inactive); in assay [10] it was -5.96% (inactive). Further, in assay [17], the activity, negative = inhibition was -3.68% (inactive). For the same molecule, the molecule was classed as inactive in assay [7]. Moreover, the max response in assay [10] (setting [18]) is -10.9%; in assay [10] (setting [19]), -19.1%. Besides, the Potency entry in assay [13] and in [14] was “inactive” throughout.
